High-throughput results as filed in PubChem.
CIT2-GFP yeast: modulators of CIT2-GFP expression in yeast, primary screen, S. cerevisiae, GFP fusion, multiplex flow cytometry, MLPCN library; S. cerevisiae CIT2-GFP strain, 3 h; 100 means same as DMSO wells; GFP response vs DMSO, % at 10 µM; 320,000 compounds, 0.065% hits;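 active = GFP response relative to DMSO above a set limit, near the screen mean plus 3 SD, cut at about 150% in these data; inconclusive = Fewer than 70 cells measured for a yeast strain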;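 note: ratio of well median GFP fluorescence to mean of DMSO wells on the plate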
LAP4-GFP MLPCN: modulators of LAP4-GFP expression in yeast, primary screen, S. cerevisiae, multiplex flow cytometry, MLPCN library; 3 h; median GFP as percent of DMSO wells; GFP response vs DMSO, % at 10 µM; 320,000 compounds, 0.34% hits;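 active = GFP response vs DMSO above a set limit, about the screen mean plus 3 SD, cut at about 150% in these data; inconclusive = under 70 cell events counted for the yeast strain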
MEP2 TOR yeast: modulators of MEP2-GFP levels in yeast, primary screen, S. cerevisiae, multiplex flow cytometry, MLPCN library; S. cerevisiae MEP2-GFP strain, 3 h; 100% = DMSO control level; 330,000 compounds, 0.51% hits; GFP response vs DMSO, % at 10 µM;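 active = GFP response versus DMSO above a set limit, roughly screen mean plus 3 SD, cut at about 180% in these data; inconclusive = fewer than 70 cells counted for a yeast strain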;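 note: median GFP fluorescence of the barcode-gated MEP2-GFP cells per well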
AGP1-GFP MLPCN: modulators of AGP1-GFP expression in yeast TOR pathway, primary screen, cell-based, multiplex flow cytometry, S. cerevisiae, MLPCN library; 3 h; GFP as percent of DMSO wells; AID 2066, 2009; GFP response vs DMSO, % at 10 µM; 320,000 compounds, 0.02% hits;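 active = GFP response relative to DMSO above a set limit, near screen average plus 3 SD, cut at about 150% in these data; inconclusive = fewer than 70 cells counted for the yeast strain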;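 note: median GFP channel fluorescence of the gated AGP1 strain per well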
RPL19A TOR yeast: RPL19A-GFP expression modulators in yeast, primary screen, cell-based, S. cerevisiae, multiplex flow cytometry, MLPCN; S. cerevisiae RPL19A-GFP strain, 3 h; hits give low values; percent response vs DMSO, % at 10 µM; 330,000 compounds, 0.3% hits; AID 2025, 2009;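 active = percent response vs DMSO below 50%; inconclusive = fewer than 70 events counted for the yeast strain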;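 note: median channel GFP fluorescence of the barcoded RPL19A-GFP strain; lower means less RPL19A-GFP as with rapamycin TOR inhibition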
Numbers stand for hits; - = inactive; ? = inconclusive; . = no result given; [ ] = remark or other dose. This is a sample that favours compounds with a hit; in the whole collection about 0.89% have one here.

SMILES | CIT2-GFP yeast | LAP4-GFP MLPCN | MEP2 TOR yeast | AGP1-GFP MLPCN | RPL19A TOR yeast
CCOc1cc(/C=C2\SC(=NC)N(C)C2=O)cc(Cl)c1OC(C)=O | - | - | - | - | -
CN(C)c1ccc(/C=C/c2cc[n+]([O-])cc2)cc1 | - | - | - | - | -
CCC(c1nnnn1CCOC)N1CCN(Cc2ccccc2OC)CC1 (stereo not given) | ? | - | 260[may fluoresce violet] | ? | .
COc1ccc(S(=O)(=O)Nc2ccc(C(F)(F)F)cc2)cc1OC | ? | - | 196[may fluoresce violet] | ? | -
COc1ccc(S(=O)(=O)N2CCOCC2)cc1Cl | ? | - | 299[may fluoresce violet] | - | -
Cc1cc(Nc2ccccc2)nc(N2CCOCC2)n1 | - | - | - | - | -
CCCOc1cc(C)c(S(=O)(=O)NCCOC)cc1C | - | - | - | - | -
CCc1nnc(N2C(=N)SCC2=O)s1 | - | - | - | - | -
O=C1C=C(O)c2cccc(O)c2C1=O | - | - | - | - | -
O=C(O)CCNC(=O)c1ccccc1 | - | 226.1 | - | - | -
Cc1sc2nc(C(C)(C)C)oc(=O)c2c1C | - | - | - | - | -
O=C(c1nc2nc(-c3ccccc3)cc(C(F)(F)F)n2n1)N1CCOCC1 | ? | - | 548[may fluoresce violet] | . | 49[may fluoresce violet]
Cc1oc(-c2ccccc2F)nc1CN1CCC(C(=O)NC2CCCc3ccccc32)CC1 (stereo not given) | - | - | - | - | -
O=C(CCCSc1nc2ccccc2s1)Nc1nccs1 | - | - | - | - | -
Cc1cccc(OCCCSc2nc3ccc(C)cc3[nH]2)c1 | - | 162 | - | - | -
COc1ccccc1NC(=O)C(C)OC(=O)CCSc1ccc(F)cc1 (stereo not given) | - | - | - | - | -
CC1CCCCC1NC(=O)CN1C(=O)NC(C)(c2cccc(Br)c2)C1=O (stereo not given) | - | - | - | - | -
c1ccc(CCNc2cnccn2)cc1 | ? | - | 190[may fluoresce violet] | ? | -
COc1cc(NC(=O)c2ccccc2)ccc1NC(=O)c1cc2ccccc2o1 | - | - | 207.3 | - | -
O=C1c2cccc3c([N+](=O)[O-])ccc(c23)C(=O)N1c1nccs1 | - | - | 218 | - | -
O=C(CSc1ccccc1)N1CCc2ccccc21 | - | - | - | - | -
O=C1/C(=C\c2ccccn2)SC(=S)N1Nc1ncc(C(F)(F)F)cc1Cl | - | 151.6 | - | - | -
CC(=O)NN1C(=O)/C(=C\c2ccc(Br)o2)SC1=S | - | - | - | - | -
COc1ccc(-n2c(O)c(C=NC3CC3)c(=O)[nH]c2=O)cc1 | - | - | - | - | -
COc1ccc(C2=Nn3c(nnc3-c3cc(C)[nH]n3)SC2)cc1 | ? | - | 214[may fluoresce violet] | ? | 18[may fluoresce violet]
SMILES | CIT2-GFP yeast | LAP4-GFP MLPCN | MEP2 TOR yeast | AGP1-GFP MLPCN | RPL19A TOR yeast
O=C(NN=C1CCCCCC1)c1c[nH]c2ccccc12 | - | - | - | - | -
COc1ccc(Nc2cc(C(=O)NCCCN3CCN(C)CC3)c3ccccc3n2)cc1 | ? | - | 244.1[may fluoresce violet] | - | 47.4[may fluoresce violet]
CCOc1ccccc1CN1CCN(Cc2ccc(C)o2)CC1CCO (stereo not given) | - | - | - | - | -
NC(=O)c1ccccc1OCC(=O)NS(=O)(=O)c1ccc(Cl)cc1 | - | - | - | - | -
O=[N+]([O-])c1cccc(-c2ccc(/C=N/Nc3nc(N4CCCCC4)nc(N4CCCCC4)n3)o2)c1 | - | 152 | - | - | -
O=C(c1ccccc1O)N1N=C(C(F)(F)F)CC1(O)c1ccc([N+](=O)[O-])cc1 (stereo not given) | ? | - | 517.4[may fluoresce violet] | - | 40.6[may fluoresce violet]
O=C1CCC([N+](=O)[O-])C(c2ccc(Cl)cc2)N1 (stereo not given) | ? | ? | ? | ? | 43[may fluoresce violet]
COc1ccc(C(=O)Nc2ccccc2C(=O)Nc2cccnc2)cc1 | - | - | - | - | -
Cn1c(CCC(=O)OCC(=O)NCC(F)(F)F)nc(=O)c2ccccc21 | ? | - | 188.6[may fluoresce violet] | ? | 18.8[may fluoresce violet]
